Source: PubChem BioAssay AID738 (SRMLSC, 2007)
Screen size: about 98,000 compounds; about 4,900 (5%) were called active. Rule as the data show it: active = inhibition above about 30%; inactive = the rest. Many of the other results were omitted from the sample, so actives are more common in it than they were.

Test: growth inhibition of yeast control strain, primary screen, counter-screen for post-Golgi transport modulator project (AID 738)
Details: efflux-deficient yeast background strain, growth absorbance A615, 16 h; at 10 µM; active compounds read high

Row | SMILES | inhibition
1 | O=C(c1cc(-c2cccc(O)c2)on1)N1CCc2ccccc2C1 | 41% (active)
2 | COC(=O)c1cc(OC)c(OC)cc1NC(=O)CSc1ccc(C)cc1 | 4.16% (inactive)
3 | CCn1c(O)c2ccc(C(=O)N=NC(=O)c3cccnc3)cc2c1O | 1.24% (inactive)
4 | O=C1NC(Nc2nc3ccccc3s2)(C(F)(F)F)C(=O)N1C1CCCCC1 (stereo not drawn) | 47.7% (active)
5 | COCc1cc(C)nc2sc3c(=O)n(-c4cccc5ccccc45)nnc3c12 | 21.1% (inactive)
6 | Cc1ccc(C(=O)N2CCCC2)c(F)c1F | -0.75% (inactive)
7 | CN(CC(=O)Nc1cccc2c1CCCC2)S(=O)(=O)c1ccc(Cl)cc1 | -4.31% (inactive)
8 | COc1ccc2c(c1)CCc1c(C(=O)Nc3c(C)n(C)n(-c4ccccc4)c3=O)noc1-2 | 21% (inactive)
9 | Cc1nc(SCC(=O)Nc2cc(C)on2)c2c(C)c(C)sc2n1 | -1.7% (inactive)
10 | COc1cc(/C=N/NC(=O)Nc2ccccc2)ccc1OCCOc1ccccc1C | -1.48% (inactive)
11 | S=C(NCCC1=CCCCC1)Nc1ccccc1 | 2.15% (inactive)
12 | c1ccc(C2CCC(N3CCC(N4CCCCC4)CC3)CC2)cc1 (stereo not drawn) | 1.52% (inactive)
13 | CCCCCOC(=O)NCCOC(=O)Nc1ccc(C(=O)OCC)cc1 | 43% (active)
14 | Cc1c(Br)c([N+](=O)[O-])nn1C(C)C(=O)Nc1nccs1 (stereo not drawn) | 23.8% (inactive)
15 | Cc1cccc(NC(=O)CN2C(=O)CNC2=O)c1 | 9.16% (inactive)
16 | O=C(NC1CC1)c1ccc2c(c1)NC(=O)c1ccccc1S2 | -5.47% (inactive)
17 | CC(=O)c1cccc(NC(=O)C2CCCN2S(=O)(=O)c2cccc3nsnc23)c1 (stereo not drawn) | 18.2% (inactive)
18 | Cc1ccc(SCC(=O)c2sc(-c3ccccc3)nc2C)cc1 | -6.19% (inactive)
19 | CC(CC(=O)Nc1cc(C(F)(F)F)ccc1Cl)c1ccccc1 (stereo not drawn) | 16% (inactive)
20 | CCc1ccc(C(=O)CSc2nnc(C)c(=O)[nH]2)cc1 | 22% (inactive)
21 | CCOc1cccc(SCc2noc(C(=O)NC(C)C)c2C(=O)O)c1 | -0.31% (inactive)
22 | NC(=O)c1c(NC(=O)CSc2nnc(-c3ccco3)n2N)sc2c1CCCC2 | -1.04% (inactive)
23 | COc1ccc(Cl)cc1C(=O)NCC#N | 18.5% (inactive)
24 | O=C(c1cc(-c2ccc(O)cc2)on1)N1CCCc2ccccc21 | 23.4% (inactive)

Row | SMILES | inhibition
25 | Clc1ccc(Nc2nc(-c3cccs3)cs2)nc1 | 45.4% (active)
26 | CCOC(=O)C1=C(C)Nc2sc(C(=O)c3ccc(Br)cc3)c(N)c2C1c1ccc(C(=O)OC)cc1 (stereo not drawn) | 9.7% (inactive)
27 | COCCN1C(=O)c2oc3c(C)cc(C)cc3c(=O)c2C1c1cccc(O)c1 (stereo not drawn) | 4.63% (inactive)
28 | O=C(COc1ccc(Cl)cc1)NCCSc1ccccc1 | 25.3% (inactive)
29 | COc1ccccc1N1CCN(C(=O)c2ccc(S(=O)(=O)N3CCCCC3)cc2)CC1 | -0.79% (inactive)
30 | O=C(CNCCO)NC12CC3CC(CC(C3)C1)C2 | 33.3% (active)
31 | CSc1nc2ccccc2cc1/C=C(\C#N)c1ccc(Cl)cc1Cl | 24.2% (inactive)
32 | O=c1c2ccccc2nnn1CSc1nnnn1-c1ccccc1 | 19.6% (inactive)
33 | O=S(=O)(c1cnccc1N1CCN(/N=C/c2ccc(Br)cc2)CC1)N1CCCCC1 | -4.38% (inactive)
34 | C=CCNC(=O)c1csc(-c2ccccc2)n1 | -0.15% (inactive)
35 | Cc1cc(C)c(NC(=O)CS(=O)CC(=O)Nc2cccnc2)c(C)c1 (stereo not drawn) | -5.42% (inactive)
36 | O=C(NCCCn1ccnc1)Nc1ccc(Cl)cc1Cl | 0.62% (inactive)
37 | CCC(=O)N(Cc1ccccc1)c1ccccn1 | 1.04% (inactive)
38 | COc1ccccc1C1C2=C(COC2=O)Nc2cc3c(cc21)OCO3 (stereo not drawn) | 6.27% (inactive)
39 | CCOc1cc2[nH]c(=S)n(CCN3CCCCC3C)c(=O)c2cc1OCC (stereo not drawn) | -3.72% (inactive)
40 | CCOC(=O)C1(S(=O)(=O)c2ccc(Cl)cc2)CCN(Cc2ccccc2)CC1 | 4.55% (inactive)
41 | OC(COc1cccc(OCC(O)CN2CCCC2)c1)CN1CCCC1 (stereo not drawn) | 0.3% (inactive)
42 | O=C(CCn1c(=O)[nH]c2ccccc2c1=O)NCCCN1CCN(c2cccc(Cl)c2)CC1 | 1.72% (inactive)
43 | CCOC(=O)N1CCN(c2c(NCCCN3CCCC(C)C3)c(=O)c2=O)CC1 (stereo not drawn) | -0.16% (inactive)
44 | Cc1cccc(C(=O)Nc2ccc(C(=O)/C=C/c3cccs3)cc2)c1 | 3.4% (inactive)
45 | O=C(Nc1ncc2c(n1)-c1ccccc1OC2)c1ccc(Cl)cc1 | 22.5% (inactive)
46 | O=S(=O)(c1cccc2nonc12)N1CCN(c2cccc(Cl)c2)CC1 | -0.91% (inactive)
47 | CC(=O)OCc1cc2cc(C)ccc2[nH]c1=O | -5.13% (inactive)
48 | COc1cc(OC)c(C(=O)NC2CCCCCC2)cc1OC | 46.5% (active)

Row | SMILES | inhibition
49 | O=C(Nc1ccc2ccccc2c1)Nc1ccc2snnc2c1 | 67.9% (active)
50 | CC(CNC(=O)c1ccc(Br)o1)NC(=O)c1ccc(Br)o1 (stereo not drawn) | 18.5% (inactive)
51 | COc1cccc(NC(=O)Cc2ccc(C)cc2)c1 | 2.33% (inactive)
52 | CC(=O)NNc1cc(=O)c2c(=O)n(C)c(=O)n(C)c2[nH]1 | 0.97% (inactive)
53 | Cc1ccc(-n2c(C)cc(/C=C(\C#N)C(=O)NCC3CCCO3)c2C)cc1 (stereo not drawn) | 10.8% (inactive)
54 | Cc1ccc(S(=O)(=O)Nc2nc3ccccc3nc2N2CCc3ccccc3C2)cc1 | 19.2% (inactive)
55 | CC(CNc1ccc([N+](=O)[O-])cc1)NC(=O)c1ccccc1Br (stereo not drawn) | 1.54% (inactive)
56 | Cc1nc2ccccc2c2oc(C(=O)NCC3CCCO3)cc12 (stereo not drawn) | 5.49% (inactive)
57 | COc1ccc(C(=O)NC(=S)NNC(=O)CCc2ccccc2)cc1 | 31.5% (active)
58 | CCCNC(=O)c1c(N)n(-c2ccc(S(N)(=O)=O)cc2)c2nc3ccccc3nc12 | -2.52% (inactive)
59 | CCS(=O)(=O)n1nc(-c2ccccc2)nc1SCc1ccccc1 | 31.2% (active)
60 | COc1ccc(-c2nc(CS(=O)CC(=O)N3CCc4ccccc4C3)c(C)o2)cc1 (stereo not drawn) | 4.85% (inactive)
61 | CCOC(=O)CSc1nnc(-c2cccc(Br)c2)o1 | 31.6% (active)
62 | C=CCn1c(Oc2ccc(C(=O)OC)cc2)nc2c1c(=O)n(C)c(=O)n2C | 11.7% (inactive)
63 | N=c1c2c(-c3ccccc3)c(-c3ccccc3)oc2ncn1Cc1ccco1 | 26.2% (inactive)
64 | Cc1[nH]n(-c2cccc(Cl)c2)c(=O)c1-c1ccc(Cl)cc1 | 55.6% (active)
65 | CCC(C)n1c(-c2cc(OC)c(OC)c(OC)c2)nc2nc3ccccc3nc21 (stereo not drawn) | 38.7% (active)
66 | c1ccc(Nc2nc(-c3ccncc3)cs2)nc1 | 4.87% (inactive)
67 | Cc1sc(NC(=O)C2C3CCC(O3)C2C(=O)O)c(C(=O)OC(C)C)c1-c1ccc(Cl)cc1 (stereo not drawn) | 16.9% (inactive)
68 | N/C(=N\OC(=O)Nc1ccc(Cl)c(Cl)c1)c1ncc(C(F)(F)F)cc1Cl | 13.3% (inactive)
69 | CCC1(CC)NC(=O)N(CC(=O)OCC(=O)Nc2ccc(C(F)(F)F)cc2)C1=O | 5.34% (inactive)
70 | CC(C)c1ccc(NS(=O)(=O)c2cn(C)c(=O)n(C)c2=O)cc1 | 94.4% (active)
71 | CC1=CC(C)(C)N(C(=O)CSc2nccn2C)c2cc(C)ccc21 | 1.07% (inactive)
72 | CCCSc1nc2c(c(=O)n(C)c(=O)n2C)n1Cc1ccc(C)cc1 | 51.8% (active)

Row | SMILES | inhibition
73 | CC1CCN(c2nc3c(c(=O)[nH]c(=O)n3C)n2CCCc2ccccc2)CC1 | 30.6% (active)
74 | Cc1ccc(C(=O)Nc2ccc3c(c2)OCO3)cc1S(=O)(=O)N1CCCCC1 | 16.4% (inactive)
75 | CCC(C)(C)n1nnnc1C(c1cccs1)N1CCN(Cc2ccccc2)CC1 (stereo not drawn) | 3.99% (inactive)
76 | COc1ccc(C(c2nnnn2Cc2cccs2)N2CCN(c3ccccc3)CC2)cc1OC (stereo not drawn) | 11.7% (inactive)
77 | COc1ccc(C2CC(=O)Nc3sc(=N)c4c(N)c(C#N)c(N)nc4c32)cc1OC (stereo not drawn) | 24.2% (inactive)
78 | O=c1c(-c2ccccc2)coc2c(CN3CCOCC3)c(O)ccc12 | 10.4% (inactive)
79 | CCN(c1ccccc1)S(=O)(=O)c1ccc(NC(=O)C(C)(C)C)cc1 | 28.9% (inactive)
80 | O=C(ON=C1CCN(S(=O)(=O)c2ccccc2)CC1)c1ccc(Cl)cc1 | 13.6% (inactive)
81 | O=C(Nc1ccc(Cl)cn1)Nc1cccs1 | 19.8% (inactive)
82 | O=C(Cn1ccc([N+](=O)[O-])n1)NCc1cccs1 | 18.9% (inactive)
83 | CCCCNC(=O)C(=O)c1ccccc1NC(C)=O | 7.01% (inactive)
84 | CCC(C)NC(=O)CCCc1ccccc1 (stereo not drawn) | 28.4% (inactive)
85 | O=C(Nc1ccc(Br)cc1)C1CCC(=O)N1Cc1ccccc1Cl (stereo not drawn) | -0.46% (inactive)
86 | Cc1nn(C)c(Oc2ccc(Cl)cc2)c1C=O | 2.69% (inactive)
87 | O=C1CC(C(F)(F)C(F)(F)C(F)(F)C(F)(F)F)=Nc2ccccc2N1 | 16.7% (inactive)
88 | Cc1cc(N)n2nc(-c3ccc(C(C)(C)C)cc3)cc2n1 | 31% (active)
89 | CCC(=O)c1ccc(OCC(O)CN2CCN(c3cccc(C(F)(F)F)c3)CC2)cc1 (stereo not drawn) | 38.7% (active)
90 | COc1cc(-c2nn3c(-c4cccc(C)c4)nnc3s2)cc(OC)c1OC | 26.7% (inactive)
91 | O=C(/C=C/c1ccccc1)N/C(=C/c1ccccc1)C(=O)Nc1ccccc1O | 18% (inactive)
92 | Cc1noc(C)c1S(=O)(=O)N(CC(=O)NCc1ccc(Cl)cc1)c1ccc2c(c1)OCO2 | 4.52% (inactive)
93 | CCn1c(=O)c(=O)n(CC)c2cc(S(=O)(=O)N3CCc4ccccc43)ccc21 | 12.6% (inactive)
